Measured values taken from paper PMC6602471.
Over roughly 1,300 sequences, “log fluorescence intensity” has its median near 8.3; the highest 2% begin near 12. The full list was thinned out, with the highest values kept by preference.

Target: T1, ETS1 (Homo sapiens, UniProt P14921 1-441)
T1 sequence: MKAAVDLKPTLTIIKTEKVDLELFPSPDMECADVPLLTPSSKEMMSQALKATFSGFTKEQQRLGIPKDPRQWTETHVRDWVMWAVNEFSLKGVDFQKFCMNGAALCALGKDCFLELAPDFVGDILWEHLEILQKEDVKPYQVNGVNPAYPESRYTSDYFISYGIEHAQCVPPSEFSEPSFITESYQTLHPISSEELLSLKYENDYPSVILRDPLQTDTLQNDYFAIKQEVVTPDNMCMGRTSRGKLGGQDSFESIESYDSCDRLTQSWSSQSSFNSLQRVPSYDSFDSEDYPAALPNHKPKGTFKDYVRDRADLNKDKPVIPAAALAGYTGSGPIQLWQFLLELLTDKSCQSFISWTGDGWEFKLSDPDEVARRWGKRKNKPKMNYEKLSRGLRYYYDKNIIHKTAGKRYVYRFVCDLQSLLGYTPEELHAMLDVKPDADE
Experiment: custom PBM; custom protein-binding microarray; buffer, salt, pH and temperature not stated; high values mean tight binding
Conditions: dsDNA, one strand shown

Sequence | binding signal
TCCGGCTACCAGCTCCACTCACTTCAGGCCTTGTAGGTCTTGATTCGCTTGACGCTGCTG | 8.4 log fluorescence intensity
GGGAAAAGGCCCAGGGTAACACCGGAAGTGGGCTTAGTCTTGATTCGCTTGACGCTGCTG | 11.9 log fluorescence intensity
GCTTCTGCGGTGCATACCCCACCGGATGTGACCCCGGTCTTGATTCGCTTGACGCTGCTG | 10.3 log fluorescence intensity
CGGAAGTGTCGTAAACGCCGGATATCCGGTTCTTCTGTCTTGATTCGCTTGACGCTGCTG | 13.1 log fluorescence intensity
GGAAAAAGGCCCAGGGTAACACCGGAAGTGGGGTTAGTCTTGATTCGCTTGACGCTGCTG | 12 log fluorescence intensity
GGAAAAAGGCCCAGGGCAACACCGGAAGTGGGCTTAGTCTTGATTCGCTTGACGCTGCTG | 12.2 log fluorescence intensity
GCGGCTGCGGTGCATACCCCACCGGATGTGACCCCGGTCTTGATTCGCTTGACGCTGCTG | 10 log fluorescence intensity
TGAAAAAGGCCCAGGGTAACACCGGAAGTGGGCTTAGTCTTGATTCGCTTGACGCTGCTG | 11.8 log fluorescence intensity
TCCGCCTACCAGCTCCACCCACTTCAGGCCTTGTAGGTCTTGATTCGCTTGACGCTGCTG | 8.47 log fluorescence intensity
GGAAAAAGGCCCAGGGTAACACCTGAAGTGGGCTTAGTCTTGATTCGCTTGACGCTGCTG | 8.36 log fluorescence intensity
TGTCGGGTAAGGGAATGTAGATCACTTGAATGAAAAGTCTTGATTCGCTTGACGCTGCTG | 8.32 log fluorescence intensity
GGAAAAAGGCCCAGGGTGACACCGGAAGTGGGCTTAGTCTTGATTCGCTTGACGCTGCTG | 11.8 log fluorescence intensity
GCTGCTGTGGTGCATACCCCACCGGATGTGACCCCGGTCTTGATTCGCTTGACGCTGCTG | 10.3 log fluorescence intensity
CGGAAGTGTCGTAAGCGTCGGATATCCGGTTCTTCTGTCTTGATTCGCTTGACGCTGCTG | 11.7 log fluorescence intensity
CAGAATAGGACTTCTTCCCTGAAGCAATTGATAACCGTCTTGATTCGCTTGACGCTGCTG | 8.33 log fluorescence intensity
CAGAAGTGTCGTAAACGTCGGATATCCGGTTCTTCTGTCTTGATTCGCTTGACGCTGCTG | 12.1 log fluorescence intensity
CGGAAGTGTCGTAAACGTCGGATATCCGGTTCTTCTGTCTTGATTCGCTTGACGCTGCTG | 11.9 log fluorescence intensity
GGAAAAAGGCCCAGGGTAACACCGGAAGTGGGCATAGTCTTGATTCGCTTGACGCTGCTG | 12 log fluorescence intensity
TAAAGGGAAGACGGTTGTGGGAGTTCCGGGTATTAAGTCTTGATTCGCTTGACGCTGCTG | 8.37 log fluorescence intensity
GTGTATAGGATCCCATCCAACACACGTGTTAAAATGGTCTTGATTCGCTTGACGCTGCTG | 8.35 log fluorescence intensity
TAAAGGGAAGACGGTAGTGGTAGTTCCGGGTATTAAGTCTTGATTCGCTTGACGCTGCTG | 8.7 log fluorescence intensity

Sequence | binding signal
GGAAAAAGGCCCAGGGTAACACCGGAACTGGGCTTAGTCTTGATTCGCTTGACGCTGCTG | 9.07 log fluorescence intensity
GGAAAAAGGCCCAGGGTAACACCGGAAGTGCGCTTAGTCTTGATTCGCTTGACGCTGCTG | 11.7 log fluorescence intensity
TAAAGGGAAGACGGTTGTGGTAGTTCCGGGTATCAAGTCTTGATTCGCTTGACGCTGCTG | 8.76 log fluorescence intensity
TACTGACTTATAGATGCGAATGCACATGAATAGACCGTCTTGATTCGCTTGACGCTGCTG | 8.45 log fluorescence intensity
GGAAAAACGCCCAGGGTAACACCGGAAGTGGGCTTAGTCTTGATTCGCTTGACGCTGCTG | 12.1 log fluorescence intensity
TCCGGCTAACAGCTCCACCCACTTCAGGCCTTGTAGGTCTTGATTCGCTTGACGCTGCTG | 8.32 log fluorescence intensity
GTGTATAGGATCCCATCCAACACACGCGTTAAAATGGTCTTGATTCGCTTGACGCTGCTG | 8.37 log fluorescence intensity
CGGAAGTGTCGTAAACGTCGGATATCCGGCTCTTCTGTCTTGATTCGCTTGACGCTGCTG | 10.7 log fluorescence intensity
GCTGCTGCGGTGTATACCCCACCGGATGTGACCCCGGTCTTGATTCGCTTGACGCTGCTG | 10.1 log fluorescence intensity
GGGTATAGGATCCCATCCAACACACGTGTTAAAATGGTCTTGATTCGCTTGACGCTGCTG | 8.44 log fluorescence intensity
GCTGCTGCGGTGCATACCTCACCGGATGTGACCCCGGTCTTGATTCGCTTGACGCTGCTG | 9.97 log fluorescence intensity
TCCGGCTACCAGCTGCACCCACTTCAGGCCTTGTAGGTCTTGATTCGCTTGACGCTGCTG | 8.44 log fluorescence intensity
GATTAATTTCTGCCCTTATTCGCACGTGCCGTAACAGTCTTGATTCGCTTGACGCTGCTG | 8.34 log fluorescence intensity
GCTGCTGCGGTGCATACCCCACCGGATGTGACCCCAGTCTTGATTCGCTTGACGCTGCTG | 10.1 log fluorescence intensity
CTGGGACTTGACCCAACTCTGCCACGTGGGTCGCTTGTCTTGATTCGCTTGACGCTGCTG | 8.36 log fluorescence intensity
TAAAGGGAAGACGGCTGTGGTAGTTCCGGGTATTAAGTCTTGATTCGCTTGACGCTGCTG | 8.35 log fluorescence intensity
CAGCATAGGACTTCGTCCCTGAAGCAATTGATAACCGTCTTGATTCGCTTGACGCTGCTG | 8.36 log fluorescence intensity
CGGAAGTGTCGTAAACGTCGGATATCCGGTCCTTCTGTCTTGATTCGCTTGACGCTGCTG | 12.1 log fluorescence intensity
GGAAAAAGGCCCAAGGTAACACCGGAAGTGGGCTTAGTCTTGATTCGCTTGACGCTGCTG | 12.1 log fluorescence intensity
TGTCGGGTAAGGGCATGTAGATCACGTGAATGAAAAGTCTTGATTCGCTTGACGCTGCTG | 8.41 log fluorescence intensity
CAGCATAGGACTTCTTCCCTGAAGCAATTGATAACCGTCTTGATTCGCTTGACGCTGCTG | 8.39 log fluorescence intensity

Sequence | binding signal
CGGAAGTGTCGTAAACGTCGGATGTCCGGTTCTTCTGTCTTGATTCGCTTGACGCTGCTG | 9.65 log fluorescence intensity
GCTGCTGCTGTGCATACCCCACCGGATGTGACCCCGGTCTTGATTCGCTTGACGCTGCTG | 9.42 log fluorescence intensity
TACTGACTTATATATGGGAATGCACATGAATAGACCGTCTTGATTCGCTTGACGCTGCTG | 8.32 log fluorescence intensity
TTAAGGGAAGACGGTTGTGGTAGTTCCGGGTATTAAGTCTTGATTCGCTTGACGCTGCTG | 8.48 log fluorescence intensity
GATTAATTTCCGCCCTTATTCGCACGTGCCATAACAGTCTTGATTCGCTTGACGCTGCTG | 13.9 log fluorescence intensity
GCTGCTGCGGTGCACACCCCACCGGATGTGACCCCGGTCTTGATTCGCTTGACGCTGCTG | 10.3 log fluorescence intensity
CGGAAGTGTCGTAAACGTCGGATACCCGGTTCTTCTGTCTTGATTCGCTTGACGCTGCTG | 8.31 log fluorescence intensity
CGGAAGTGTCGTAAACGACGGATATCCGGTTCTTCTGTCTTGATTCGCTTGACGCTGCTG | 12.4 log fluorescence intensity
GCTGCTGCGGTGCATACACCACCGGATGTGACCCCGGTCTTGATTCGCTTGACGCTGCTG | 10.2 log fluorescence intensity
GCAAAAAGGCCCAGGGTAACACCGGAAGTGGGCTTAGTCTTGATTCGCTTGACGCTGCTG | 11.9 log fluorescence intensity
CAGCATAGGACTTGTTCCCTGAAGCAATTGATAACCGTCTTGATTCGCTTGACGCTGCTG | 8.34 log fluorescence intensity
TACTGACATATATATGCGAATGCACATGAATAGACCGTCTTGATTCGCTTGACGCTGCTG | 8.43 log fluorescence intensity
CGGAAGTGTCGTAAACGTCGGATATCGGGTTCTTCTGTCTTGATTCGCTTGACGCTGCTG | 8.65 log fluorescence intensity
TGTCGGGTAAGGGAATGTAGATCACGTGACTGAAAAGTCTTGATTCGCTTGACGCTGCTG | 8.33 log fluorescence intensity
TGGAAGTGTCGTAAACGTCGGATATCCGGTTCTTCTGTCTTGATTCGCTTGACGCTGCTG | 11.9 log fluorescence intensity
CACAATTTTTACAGTAGTGTAGCACGCGTAACTCCTGTCTTGATTCGCTTGACGCTGCTG | 8.33 log fluorescence intensity
GGAAAAAGGCCCAGGGTAACACGGGAAGTGGGCTTAGTCTTGATTCGCTTGACGCTGCTG | 8.49 log fluorescence intensity
CAGCATAGGACTTCTTCCCTGAAGCAATTGATAACGGTCTTGATTCGCTTGACGCTGCTG | 8.34 log fluorescence intensity
GATTAATTTCTGCCCTTATTCGTACGTGCCATAACAGTCTTGATTCGCTTGACGCTGCTG | 8.36 log fluorescence intensity
GGAAAAAGGCCCAGGGTAACACCGGAAGTGGGCTTGGTCTTGATTCGCTTGACGCTGCTG | 11.8 log fluorescence intensity
CGGAAGTGTCGTAAACGTCGGATATCCGGTTCTCCTGTCTTGATTCGCTTGACGCTGCTG | 11.8 log fluorescence intensity

Sequence | binding signal
CAGCATAGGACTTCTTCCCTGAAGGAATTGATAACCGTCTTGATTCGCTTGACGCTGCTG | 8.32 log fluorescence intensity
CGGAAGTGTCGGAAACGTCGGATATCCGGTTCTTCTGTCTTGATTCGCTTGACGCTGCTG | 12.8 log fluorescence intensity
GGAAAAGGGCCCAGGGTAACACCGGAAGTGGGCTTAGTCTTGATTCGCTTGACGCTGCTG | 11.8 log fluorescence intensity
CGGCAGTGTCGTAAACGTCGGATATCCGGTTCTTCTGTCTTGATTCGCTTGACGCTGCTG | 11.7 log fluorescence intensity
CGGAAGTGTCGTAAACGTCCGATATCCGGTTCTTCTGTCTTGATTCGCTTGACGCTGCTG | 12.2 log fluorescence intensity
CGGAAGTGTCGTAAACGTCGGATATCAGGTTCTTCTGTCTTGATTCGCTTGACGCTGCTG | 8.51 log fluorescence intensity
GATTAATTTCTGCCCTTATTCGAACGTGCCATAACAGTCTTGATTCGCTTGACGCTGCTG | 8.42 log fluorescence intensity
TGTCGGGTAAGGGAATGTAGATGACGTGAATGAAAAGTCTTGATTCGCTTGACGCTGCTG | 8.36 log fluorescence intensity
TAAAGGGAAGACGATTGTGGTAGTTCCGGGTATTAAGTCTTGATTCGCTTGACGCTGCTG | 8.5 log fluorescence intensity
GCTGCTGCGGTGCATACCCCACCGGATGTGACCGCGGTCTTGATTCGCTTGACGCTGCTG | 10.5 log fluorescence intensity
GCTGCTGCGGTGCATACCCCACCGGAAGTGACCCCGGTCTTGATTCGCTTGACGCTGCTG | 11 log fluorescence intensity
CGGAAGTGTCGTAAACGTCGGATATCCGGTTCGTCTGTCTTGATTCGCTTGACGCTGCTG | 11.9 log fluorescence intensity
TACTGACTTATATATGCGAATGCACATCAATAGACCGTCTTGATTCGCTTGACGCTGCTG | 8.32 log fluorescence intensity
AATTAATTTCTGCCCTTATTCGCACGTGCCATAACAGTCTTGATTCGCTTGACGCTGCTG | 8.33 log fluorescence intensity
GCTGCTGCGCTGCATACCCCACCGGATGTGACCCCGGTCTTGATTCGCTTGACGCTGCTG | 10.1 log fluorescence intensity
CGGAAGTGTCGTAAACGTCGGATATCCAGTTCTTCTGTCTTGATTCGCTTGACGCTGCTG | 8.64 log fluorescence intensity
CGGAAGTGTCGTAAACGTCGGATATCCCGTTCTTCTGTCTTGATTCGCTTGACGCTGCTG | 8.7 log fluorescence intensity
GGAAAAAGGCCCAGGGTATCACCGGAAGTGGGCTTAGTCTTGATTCGCTTGACGCTGCTG | 11.4 log fluorescence intensity
